PI5P4K alpha inh: qHTS for Inhibitors of phosphatidylinositol 5-phosphate 4-kinase (PI5P4K) | Phosphatidylinositol 5-phosphate 4-kinase type-2 alpha (Homo sapiens), P48426 | PI5P4Kalpha enzyme, ADP-Glo luminescence, 60 min; stronger effect = lower value | max response, % | 330,000 tested, 1.2% active | AID 652105, 2013; active = max response of -50% or lower; inconclusive = between -30% and -50%; inactive = -30% or higher; also: value at the top dose of about 77 µM
Target sequence (P48426 whole entry, looked up): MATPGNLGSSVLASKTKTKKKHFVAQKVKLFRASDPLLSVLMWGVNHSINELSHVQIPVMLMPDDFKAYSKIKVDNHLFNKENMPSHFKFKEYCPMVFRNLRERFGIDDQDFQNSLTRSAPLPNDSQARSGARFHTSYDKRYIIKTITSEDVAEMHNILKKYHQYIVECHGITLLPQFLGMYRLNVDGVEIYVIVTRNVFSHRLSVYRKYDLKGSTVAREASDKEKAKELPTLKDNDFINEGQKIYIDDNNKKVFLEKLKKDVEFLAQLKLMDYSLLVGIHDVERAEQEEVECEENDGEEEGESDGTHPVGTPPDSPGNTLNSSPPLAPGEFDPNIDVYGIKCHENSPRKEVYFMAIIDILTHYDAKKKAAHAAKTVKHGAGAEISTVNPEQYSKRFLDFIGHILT
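ADP-Glo luminescence end-point read after a 60 min room-temperature kinase reaction of PI5P4Kalpha plus substrate, initiated with ATP at 5 microM final. Buffer: 0.038 M HEPES pH 7.4, EGTA, 0.1% CHAPS, 5% DMSO.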
WRN helicase inh: qHTS for Inhibitors of WRN Helicase; AID 651768, 2012; WRN helicase unwinding, fluorescent forked duplex, kinetic; Bifunctional 3'-5' exonuclease/ATP-dependent helicase WRN (Homo sapiens), Q14191; 360,000 tested, 0.46% active; Potency, µM (highest dose often 114 µM), for inactives: at the top dose activity change, negative = inhibition, most hits filed as inhibitors; also: potency is read from the fitted curve at half-maximal effect; nearly all actives have a fitted effect of over 55% in size
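Primary qHTS, 1536-well format. 20 nM WRN + compound, 15 min RT; start with 100 nM forked fluorophore/quencher duplex, 2 mM ATP (final); kinetic read ex 525/em 598 nm.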
USP2a inh: qHTS Assay for Inhibitors of Ubiquitin-specific Protease USP2a Using CHOP2 as the Reporter | Ubiquitin carboxyl-terminal hydrolase 2 (Homo sapiens), O75604 | USP2 core, Ub-CHOP2 coupled fluorogenic reporter, 485/531 | Potency, µM (top dose mostly 38.3 µM), without a hit: at the highest dose activity change, negative = inhibition, most hits filed as inhibitors | 330,000 tested, 0.01% active | AID 463254, 2010;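 also: potency is read from the fitted curve at half-maximal effect; plate controls were DMSO wells for no effect and full inhibition by NEM control for full effect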
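Cell-free coupled assay: 10nM USP2 core preincubated 30min RT with compound in Tris-HCl pH 8.0/CaCl2/CHAPS buffer, then 25nM Ub-CHOP2 and 25nM reporter substrate; fluorescence (Ex 485/Em 531) read after 60min RT, normalized to NEM inhibition, concentration-response curves fitted.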
PLK1 PBD inh: qHTS for Inhibitors of PLK1-PDB (polo-like kinase 1 - polo-box domain): Primary Screen. Potency, µM, for inactives: max response, negative = inhibition, most hits filed as inhibitors. Serine/threonine-protein kinase PLK1 (Homo sapiens), P53350. Plk1 PBD binding of FITC phosphopeptide, fluorescence polarization. 360,000 tested, 2.8% active; also: potency is read from the fitted curve at half-maximal effect; series mostly up to about 57 µM; nearly all actives have a fitted effect of over 65% in size
USP1-UAF1 inh: Inhibitors of USP1/UAF1: Primary Screen. Ubiquitin carboxyl-terminal hydrolase 1 (Homo sapiens), O94782. 390,000 tested, 0.23% active. Potency, µM (titrated, usually from 57.1 µM), without a hit: at the highest dose activity change, negative = inhibition, actives largely listed as inhibitors. recombinant USP1/UAF1, Ub-Rhodamine cleavage fluorescence; also: potency is read from the fitted curve at half-maximal effect; nearly all actives have a fitted effect of over 60% in size
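USP1/UAF1 complex (1 nM) preincubated 15 min at room temperature with compound, then Ub-Rho substrate (150 nM final) added. Kinetic fluorescence at 480/540 nm over 6 reads at 60 s intervals; 50 mM HEPES pH 7.8, 0.5 mM EDTA, 0.1 mg/ml BSA, 1 mM TCEP, 0.01% Tween-20.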
An asterisk follows results filed as active; [ ] = dose if it differs, or a comment. Rows were chosen to be rich in hits. Some 3.3% of all compounds tested hit in one or more screens of this group. Unless noted, calls follow the shape of the dose curve; as a rule, active = well fitted curve in the direction sought with a large enough effect; inconclusive = small, poorly fitted or top-dose-only effect, or another doubt; inactive = no such curve, though single readings can be large; an effect the other way counts as inactive or inconclusive. Unless noted, % is scaled to controls: 0 for no effect and ±100 for the full control effect.

What do the screens show for `COc1cc(NS(=O)(=O)c2ccc(NC(=S)NC(=O)c3sc4ccccc4c3Cl)cc2)ncn1`?
PI5P4K alpha inh: inconclusive; WRN helicase inh: inconclusive; USP2a inh: 6%; PLK1 PBD inh: 15µM*; USP1-UAF1 inh: -9%

What do the screens show for `COc1ccc(-c2cc(=O)oc3cc(OC(C)C(=O)O)ccc23)cc1` (centres undefined)?
WRN helicase inh: -16%; USP2a inh: -5%; PLK1 PBD inh: -1%; USP1-UAF1 inh: -6%

How did COc1ccc(C(=O)NC2CCCCCCC2)cc1OC do in these assays?
PI5P4K alpha inh: -3; WRN helicase inh: -27%; PLK1 PBD inh: -17%; USP1-UAF1 inh: -10%

What do the screens show for `CCOC(=O)CNC(=O)CSc1nc(-c2ccc(OC)cc2)ns1`?
PI5P4K alpha inh: -22; WRN helicase inh: -12%; USP2a inh: -3%; PLK1 PBD inh: 21µM*; USP1-UAF1 inh: -20%

How did O=C(CN1CCCCC1)Nc1nnc(-c2ccccc2)s1 do in these assays?
PI5P4K alpha inh: 7; WRN helicase inh: -28%; USP2a inh: 6%; PLK1 PBD inh: -9%; USP1-UAF1 inh: -3%

What do the screens show for `Cc1cccc(OC(=O)Nc2ccc(C(=O)O)c(O)c2)c1`?
PI5P4K alpha inh: -54*; WRN helicase inh: -2%; PLK1 PBD inh: -29%; USP1-UAF1 inh: -3%

How did O=C(CSc1nc2c([nH]c3ccccc32)c(=O)n1-c1cccc(Cl)c1)N1CCc2ccccc21 do in these assays?
USP1-UAF1 inh: -19%

Results for CCOc1ccc(N2C(=O)CC(Sc3ccccc3C(=O)O)C2=O)c([N+](=O)[O-])c1 (centres undefined) ?
PI5P4K alpha inh: -9; WRN helicase inh: 3%; USP2a inh: 3%; PLK1 PBD inh: 27µM*; USP1-UAF1 inh: -24%

What do the screens show for `O=C(/C=C/c1ccc(O)cc1)c1ccc(NC2=C(N3CCCCC3)C(=O)c3ccccc3C2=O)cc1`?
PI5P4K alpha inh: -29; WRN helicase inh: -35%; USP2a inh: -3%; PLK1 PBD inh: -24%; USP1-UAF1 inh: 16µM*

Results for S=C(Nc1ccc(Oc2ccccc2)cc1)N1CCN(c2ccccn2)CC1 ?
PI5P4K alpha inh: -16; WRN helicase inh: -1%; USP2a inh: 4%; PLK1 PBD inh: 24µM*; USP1-UAF1 inh: -15%

How did COc1ccc(N=c2ssnc2Cl)cc1 do in these assays?
PI5P4K alpha inh: -83*; WRN helicase inh: inconclusive; USP2a inh: -1%; PLK1 PBD inh: 1.7µM*; USP1-UAF1 inh: -23%

How did O=C(O)CCN1C(=O)/C(=C\c2cccc(OCC(=O)Nc3ccc(Cl)cc3)c2)SC1=S do in these assays?
PI5P4K alpha inh: -7; WRN helicase inh: -32%; USP2a inh: -2%; PLK1 PBD inh: 27µM*; USP1-UAF1 inh: -1%

How did Cc1ccc(CNC(=O)c2nn(C)c3c2CS(=O)(=O)c2ccccc2-3)cc1 do in these assays?
PI5P4K alpha inh: -8; WRN helicase inh: -3%; USP2a inh: 0%; PLK1 PBD inh: 30µM*; USP1-UAF1 inh: -16%

How did O=C(CSc1ccc([N+](=O)[O-])cc1)NNC(=O)c1ccccc1F do in these assays?
PI5P4K alpha inh: -6; WRN helicase inh: -7%; USP2a inh: -2%; PLK1 PBD inh: 9.5µM*; USP1-UAF1 inh: -16%

Results for COc1ccc(Cn2c(SCc3ccc(C(=O)NCc4cccs4)cc3)nc3ccncc32)cc1 ?
USP1-UAF1 inh: -6%

What do the screens show for `CC1CCCC(C)N1C(=O)COC(=O)CN1C(=O)c2ccccc2C1=O` (centres undefined)?
PI5P4K alpha inh: -3; WRN helicase inh: 3%; USP2a inh: -2%; PLK1 PBD inh: -6%; USP1-UAF1 inh: -15%

What do the screens show for `O=C(NC1CC1)C1=C[C@H](c2c[nH]c3ccccc23)C[C@H](OCCCCO)O1`?
PI5P4K alpha inh: -19; WRN helicase inh: 2%; USP2a inh: 2%; PLK1 PBD inh: -2%; USP1-UAF1 inh: inconclusive

What do the screens show for `O=C(C#Cc1ccccc1)c1cccc([N+](=O)[O-])c1`?
PI5P4K alpha inh: 5; WRN helicase inh: 18µM*; USP2a inh: -1%; PLK1 PBD inh: 0.6µM*; USP1-UAF1 inh: -27%

How did Cc1ccc(NC(=S)NNc2ccc(C(=O)O)cc2[N+](=O)[O-])cc1C do in these assays?
PI5P4K alpha inh: -7; WRN helicase inh: -35%; PLK1 PBD inh: inconclusive; USP1-UAF1 inh: -4%

What do the screens show for `CC1CCN(S(=O)(=O)c2cn(CC(=O)Nc3ccc(F)c(Cl)c3)c(=O)c3ccccc23)CC1`?
USP1-UAF1 inh: -27%

Results for Cc1ccnc(SCC(=O)Nc2oc(-c3ccccc3)c(-c3ccccc3)c2C#N)n1 ?
PI5P4K alpha inh: 6; WRN helicase inh: -18%; USP2a inh: -6%; PLK1 PBD inh: -6%; USP1-UAF1 inh: -5%

How did CCN(CC)c1ccc(SS(=O)(=O)O)cc1 do in these assays?
PI5P4K alpha inh: -25; WRN helicase inh: inconclusive; USP2a inh: 1%; PLK1 PBD inh: 6.7µM*; USP1-UAF1 inh: inconclusive

Results for CC(=O)n1c(C=Nc2ccc(Cl)cc2)c(O)c2ccccc21 ?
PI5P4K alpha inh: -1; WRN helicase inh: -2%; USP2a inh: 0%; PLK1 PBD inh: 6.7µM*; USP1-UAF1 inh: -12%

Results for CCc1ccc(OC(C)C(=O)N2CCC(c3nc4ccccc4s3)CC2)cc1 (centres undefined) ?
USP1-UAF1 inh: -22%

How did COc1cccc(-c2noc(Cn3nc(C)c([N+](=O)[O-])c3C)n2)c1 do in these assays?
PI5P4K alpha inh: -11; WRN helicase inh: -5%; USP2a inh: 1%; PLK1 PBD inh: 19µM*; USP1-UAF1 inh: 4%

Results for COc1ccc(-c2ccc(=O)n(CC(=O)Nc3ccc(N(C)C)cc3)n2)cc1 ?
USP1-UAF1 inh: -32%

What do the screens show for `NC(=O)c1ccc(-n2nnnc2SCC(=O)c2ccc(O)c(O)c2)cc1`?
PI5P4K alpha inh: inconclusive; WRN helicase inh: 35µM*; USP2a inh: 1%; PLK1 PBD inh: 3%; USP1-UAF1 inh: -9%

Results for Cc1ccc(NC(=O)c2cc(-c3ccc(F)cc3)on2)cc1C ?
PI5P4K alpha inh: 0; WRN helicase inh: 2%; USP2a inh: 0%; PLK1 PBD inh: 24µM*; USP1-UAF1 inh: -5%

How did O=S(=O)(c1ccc(NC(=S)Nc2ccc3c(c2)OCO3)cc1)N1CCOCC1 do in these assays?
PI5P4K alpha inh: -11; WRN helicase inh: -5%; USP2a inh: -2%; PLK1 PBD inh: -30%; USP1-UAF1 inh: -21%

Results for O=C(O)c1ccc2c(c1)C(=O)N(CCCCCCCN1C(=O)c3ccc(C(=O)O)cc3C1=O)C2=O ?
PI5P4K alpha inh: -78*; WRN helicase inh: -9%[57.1 µM]; USP2a inh: 0%; PLK1 PBD inh: -2%; USP1-UAF1 inh: -33%

How did CC1(C)CC(=O)C=C(Nc2ccc(C(=O)O)cc2)C1 do in these assays?
PI5P4K alpha inh: -6; WRN helicase inh: -4%; USP2a inh: 2%; PLK1 PBD inh: 0%; USP1-UAF1 inh: 0%

Source: PubChem (National Center for Advancing Translational Sciences (NCATS))
